Measured values published in PMC5540273 (PLoS ONE, 2017).
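Note: kd values determined as follow-up on hits from a single-replicate KINOMEscan panel screen.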

These compounds were tested on JAK2(JH1domain-catalytic).
`C[C@@H]1CCN(C(=O)CO)C[C@@H]1N(C)c1ncnc2[nH]ccc12` gave a Kd of 0.011 µM.
With `Fc1cccc(COc2ccc(Nc3ncnc4sc(-c5ccc[nH]5)cc34)cc2Cl)c1` [GW707818] the Kd was over 10 µM.
With `Cl.c1ccc(Cn2ccc3cc(Nc4ncnc5ccccc45)ccc32)cc1` [GW275568] the Kd was over 10 µM.
`Nc1nc(-c2ccc3c(N)n[nH]c3c2)cc(N2CCC[C@@H](C(=O)Nc3ccccc3)C2)n1.O=C(O)C(F)(F)F.O=C(O)C(F)(F)F` [GSK2288359] gave a Kd of over 10 µM.
